Consider 7 molecules from PubChem BioAssay AID1036 (National Center for Advancing Translational Sciences (NCATS), 2008).

The structures appear in SMILES notation. Results filed as inconclusive are left out. Active and inactive are the calls of the source. Calls come from the whole dose curve.

This assay in a line: NSCLC 1 Cell Viability Secondary Assay for qHTS Assay for Epigenetic Modulator. Conditions: NSCLC 1 cells viability, MTS absorbance, 4 days. The source says:
NIH Molecular Libraries Screening Centers Network [MLSCN] NIH Chemical Genomics Center [NCGC] MLSCN Grant: 1 X01 MH079860-01 Assay Provider: Elisabeth D. Martinez, University of Texas SW Medical Center NCGC Assay Overview: This secondary assay characterizes selected actives identified in the qHTS of the Locus Derepression (LDR) assay (PubChem AID 597). The LDR assay detects the derepression of a GFP reporter that is stably integrated in a region of the genome of murine c127i mammary cells that is presumably silenced. Compounds that cause derepression of the locus to express GFP are identified by enumerating GFP positive cells using a laser-scanning microplate cytometer. Selected LDR actives were assayed for killing of NSCLC 1, a patient-derived nonsmall cell lung carcinoma line. Known epigenetic drugs, like histone deacetylase inhibitors, can block cancer cell growth. NSCLC 1 cell viability was measured using Cell Titer 96 AQueous One (Promega), an assay which detects the ability of metabolically active cells to reduce a tetrazolium salt substrate (MTS), into a soluble formazan product that can be measured by colorimetry.
NCGC Assay Protocol Summary NSCLC 1 cells were plated in 96-well flat bottom tissue culture dishes (Corning) and grown overnight at 37 C and 5% CO2, then treated with compounds, incubated 4 days, and assayed for viability using the Cell Titer 96 AQueous One kit (Promega) according to the manufacturer's protocol. Absorbance at 490 nm and 650 nm (reference) was measured by a Spectra Max (Molecular Devices). Data were normalized to the untreated control (100% viability). Each cell line was tested in one or two independent assays, each containing 4 or 8 replicates. For further details, see R.L. Johnson, W. Huang, A. Jadhav, C.P. Austin, J. Inglese, E.D. Martinez, A Quantitative High-Throughput Screen Identifies Potential Epigenetic Modulators of Gene Expression, Analytical Biochemistry (2007), doi: 10.1016/j.ab.2007.12.028
For orientation: qHTS replaces the single test concentration by a dilution series.
For `CN1C(=S)SC(c2ccccc2)N(C)C1c1ccccc1` (configuration not stated), the molecule was classed as inactive.

For the molecule `CC(C)C(=O)NC(c1ccc(N(C)C)cc1)c1ccc2cccnc2c1O` (configuration not stated), the Potency is 0.3 µM (active).

As for `O=C(CSc1cccc2cccnc12)NCc1ccccc1`, the result was inactive.

Turning to `O=Nc1ccc(O)c2ncccc12`, the Potency was 4 µM (active).

Regarding `CC(C)C(=O)NC(c1ccco1)c1ccc2cccnc2c1O` (configuration not stated), the Potency is 1 µM (active).

As for `CC(/C=C/C(=O)NO)=C\[C@@H](C)C(=O)c1ccc(N(C)C)cc1`, the Potency is 0.1 µM (active).

On to `CC(C)C(=O)NC(c1ccco1)c1cc([N+](=O)[O-])c2cccnc2c1O` (configuration not stated), for which the Potency is 8 µM (active).
